An excerpt weighted towards active compounds, which were near 0.42% of everything screened.
GLS inhibitor – inhibitors of human glutaminase (GLS) | O94925 | GLS enzymatic activity, qHTS titration | Potency, µM (top dose mostly 45.5 µM), for the others: at the highest dose activity change, negative = inhibition, actives largely listed as inhibitors | 0.21% of 410,000 active
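hKGA; 45 mM KH2PO4 pH 8.2 + 0.02% Tween-20; cpd via pin tool; 1 mM Gln soln; GluOx/HRP/Amplex Red; RT 30 min; fluor. t0 & final.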
Tb PGK inh – inhibitors of T. brucei phosphoglycerate kinase. P07378. Potency, µM (doses to about 57.5 µM), without a hit: at the top dose activity change, negative = inhibition, actives largely listed as inhibitors. 0.043% of 380,000 active. AID 602233. PGK/GAPDH coupled, Kinase-Glo luminescence, 60 min; note: nearly all actives have a fitted effect of over 60% in size
Target sequence (P07378 whole entry, looked up): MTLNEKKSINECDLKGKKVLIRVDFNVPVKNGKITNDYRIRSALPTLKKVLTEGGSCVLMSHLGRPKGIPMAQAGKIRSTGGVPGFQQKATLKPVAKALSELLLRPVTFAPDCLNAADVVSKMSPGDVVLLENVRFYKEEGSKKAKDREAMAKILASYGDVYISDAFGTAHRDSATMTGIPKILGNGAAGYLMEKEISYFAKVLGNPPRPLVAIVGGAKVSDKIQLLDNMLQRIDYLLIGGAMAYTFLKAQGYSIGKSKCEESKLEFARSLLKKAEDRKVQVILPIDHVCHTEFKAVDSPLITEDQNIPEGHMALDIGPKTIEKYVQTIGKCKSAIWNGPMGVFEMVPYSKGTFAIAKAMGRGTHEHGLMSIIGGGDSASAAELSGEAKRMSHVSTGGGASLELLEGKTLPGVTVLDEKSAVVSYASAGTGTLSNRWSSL
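Luminescent ATP detection (Kinase-Glo Plus) follows a 60-minute room-temperature incubation, with wells lacking PGK as controls. Buffer: 100 mM TEA (pH 7.6), 5 mM MgCl2, 0.01% Tween-20. Coupling enzyme GAPDH (100 nM final) supplies unstable 1,3-BPG in-well.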
B2AR arrestin – agonists driving beta-arrestin recruitment to human beta2-adrenergic receptor | P07550 | beta-arrestin recruitment to beta2AR, cell-based reporter | Potency, µM (series often up to 46.1 µM), without a hit: top-dose activation, hits mostly activators | 0.02% of 330,000 active;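 note: 0% = DMSO controls and full agonism = EC100 isoproterenol or metaproterenol; nearly all actives have a fitted effect of over 65% in size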
BCR signal inh – chronic active BCR signaling inhibition; 0.05% of 340,000 active; Potency, µM (highest dose often 46.1 µM), for inactives: at the top dose activity change, negative = inhibition, hits mostly inhibitors; ABC-DLBCL IkBa-CBG/CBR reporter, luminescence ratio, 4 h; active = well fitted inhibition curve with a large enough effect in the signal ratio, with a control signal flat, not every such curve was filed as active; inconclusive = small, poorly fitted or top-dose-only effect, or effect the other way, or a change in a side signal; the % refers to the signal ratio;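 note: plate controls were basal doxycycline-induced cells for no effect and cells given 10 µM MG132 for full effect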
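Cell line TMD8 (human ABC DLBCL), stably expressing tet-inducible CBG68-IkBa fusion and CBR; IMDM/0.5% FBS; cpd up to 46 uM; dox induction, 4 h, 37C/5% CO2; dual luminescence; green/red ratio; MG132 control.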
Tb PFK inh – T. brucei PFK enzyme inhibition. T. brucei PFK, ADP-Glo luminescence. Potency, µM (top dose mostly 57.5 µM), for inactives: top-dose activity, negative = inhibition, actives largely listed as inhibitors. 0.17% of 330,000 active. AID 485367;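 note: 0% = uninhibited 1x PFK enzyme wells and -100% = no-enzyme wells; nearly all actives have a fitted effect of over 60% in size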
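Compounds were pin-transferred as a titration series up to 57 uM into substrate buffer (0.5 mM F6P, 0.1 mM ATP, pH 8.0), then 1.25 nM PFK was added and reactions ran 45 min before ADP-Glo detection.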
Pin1 inhibitor – blocks the human prolyl isomerase Pin1; Q13526; Pin1 FP peptide displacement, HiFluor488, 10 min; Potency, µM (top dose mostly 115 µM), inactives show at the highest dose activity, negative = inhibition, usual class: inhibitors; 0.009% of 390,000 active; AID 504891; active = well fitted inhibition curve with a large enough effect in the polarisation, with a control signal flat, not every such curve was filed as active; inconclusive = small, poorly fitted or top-dose-only effect, or effect the other way, or a change in a side signal; inactive = no such curve, though single readings can be large or run the other way; the % refers to the polarisation
* = called active by the depositor; [ ] = dose if it differs, or a comment. Unless noted, calls come from the whole dose curve; as a rule, active = well fitted curve in the direction sought with a large enough effect; inconclusive = small, poorly fitted or top-dose-only effect, or another doubt; inactive = no such curve, though single readings can be large; an effect the other way counts as inactive or inconclusive. Unless noted, % is set by controls: 0 for no effect and ±100 for the full control effect; potency is the fitted concentration of half-maximal effect.

`CCCN1C(=O)C(NC(C)=O)c2ccccc21` (stereo not given) gave GLS inhibitor 5%, Tb PGK inh -1%, B2AR arrestin -1%, BCR signal inh 3%, Tb PFK inh 1% and Pin1 inhibitor -3%.
For CCc1ccc2c(c1)C(NC(C)=O)C(=O)N2CCN1CCOCC1 (stereo not given) the results were GLS inhibitor 5µM*, Tb PGK inh inconclusive, B2AR arrestin 0%, BCR signal inh -1%, Tb PFK inh -25% and Pin1 inhibitor inconclusive.
`COc1cc(/C=N/n2c(-c3ccccc3)n[nH]c2=S)cc(OC)c1O` gave GLS inhibitor 4.5µM*, Tb PGK inh 4%, B2AR arrestin 0%, BCR signal inh 11%, Tb PFK inh 4% and Pin1 inhibitor 1%.
`Cc1nc2ccccc2n1CCc1nc2c3ccccc3nc(=S)n2[nH]1` gave GLS inhibitor -3%, Tb PGK inh inactive, B2AR arrestin 0%, BCR signal inh -29%, Tb PFK inh 2% and Pin1 inhibitor 0%.
For CCOc1ccccc1Oc1nc(C)nc2c1oc1ccccc12 the results were GLS inhibitor 1%, Tb PGK inh -10%, BCR signal inh 13µM* and Pin1 inhibitor 3%.
Screening O=C1c2ccccc2C(=O)N1c1cccc(Cl)c1 returned Pin1 inhibitor -7%.
`CC1(OC(=O)c2cccs2)C(=O)C=C2C=C3CCCN3C=C2C1=O` (stereo not given) gave GLS inhibitor 16µM*, Tb PGK inh inconclusive, B2AR arrestin 0%, BCR signal inh 6%, Tb PFK inh -2% and Pin1 inhibitor inconclusive.
`C#C[C@@]1(OC(C)=O)CC[C@H]2[C@@H]3CCC4=CC(=O)CC[C@@H]4[C@H]3CC[C@@]21C` gave GLS inhibitor 0%.
CCC(=O)Nc1ccc(OCc2cc(C3Nc4ccccc4C(=O)N3Cc3ccccc3)ccc2OC)cc1 (stereo not given) was read as Pin1 inhibitor 22%.
COc1cccc(C2c3c(ncn(-c4ccccc4Br)c3=N)Oc3ccc4ccccc4c32)c1 (stereo not given) was read as Pin1 inhibitor 18%.
Cc1ccc(-c2cc3nccc(-c4cc([N+](=O)[O-])ccc4O)n3n2)cc1 was read as GLS inhibitor 8.9µM*, Tb PGK inh 3% and Pin1 inhibitor inconclusive.
For COc1ccc2c(c1)Sc1ccccc1N2 the results were GLS inhibitor 18µM*, Tb PGK inh -7%, B2AR arrestin -1%, BCR signal inh -8%, Tb PFK inh 0% and Pin1 inhibitor 0%.
For CCN(CC)C(=O)c1ccc(Nc2nnc(-c3ccc(O)cc3)c3ccccc23)cc1 the results were GLS inhibitor 10µM*, Tb PGK inh -2%, B2AR arrestin -1%, BCR signal inh inconclusive, Tb PFK inh 1% and Pin1 inhibitor 37%.
For O=C1OC(c2ccc3ccccc3c2O)(c2ccc3ccccc3c2O)c2ccccc21 the results were GLS inhibitor 11µM*, Tb PGK inh -6% and Pin1 inhibitor inconclusive.
For O=C(Cc1ccc(-n2c(=O)c3ccccc3n(Cc3ccccc3F)c2=O)cc1)NCC1CCCO1 (stereo not given) the results were GLS inhibitor 11%, Tb PGK inh 0%, B2AR arrestin -1%, BCR signal inh inconclusive, Tb PFK inh 0% and Pin1 inhibitor 49%.
For COc1ccccc1NC(=O)Cc1noc(CSc2cccc[n+]2[O-])n1 the results were GLS inhibitor -7%, Tb PGK inh -11%, B2AR arrestin 0%, BCR signal inh 23µM*, Tb PFK inh -5% and Pin1 inhibitor 1%.

Screening data as filed in PubChem BioAssay.
